Laboratory results: article PMC12136788
Substitutions are numbered along the chain they refer to. The full ranking holds about 5,800 sequences; the median of “enrichment r” is about 0.54, and the highest 2% start at about 16. Shown is part of a subset that was picked to be rich in the highest values.

B1: chrX:48700291:48700392:+|CDS|ENSG00000101945|unk|FALSE|unique (ssRNA)
RNA: GGGAGUUCUACAGUCCGACGAUCGCUCCGUCGCUGGGAGCAGGAGCUCAAUGCCAAGCGCAGCCAUCUGGGACGCAUCACUGUAGAGAAUGAGGUGGACCUGGACGGCCCUCCGCGGGCCUUCGUGUACAUCAAUGAGUACCGCAACAGAGGAUUGAGCAUCA
B2: chr2:206311781:206311882:+|3pUTR|ENSG00000204186|unk|FALSE|unique (ssRNA)
RNA: GGGAGUUCUACAGUCCGACGAUCUAGUGUUUAGAGUCCUUUCAUUUUAAGAUUCAGAAACAGCCUUUGUCCAACAUUUUCUGUAGAAGAACUUCAUCUUAAUUUAUGUCACAAAAUAAUUUAGCACCGUAUAUAGAAUUUUGUCAACAGAGGAUUGAGCAUCA
B3: chr2:206311781:206311882:+|3pUTR|ENSG00000204186|unk|total|mutant (ssRNA)
RNA: B2 RNA with U24C, A25C, U31C, A32C, U83C, A84C, U121C, A122C, U133C, A134C
B4: chr11:69651733:69651797:+|3pUTR|ENSG00000110092|msi1_unk|FALSE|overlapping (ssRNA)
RNA: GGGAGUUCUACAGUCCGACGAUCAAAACAUUUUAAAAACAUAGAAAAAUUCAGCAAACCAUUUUUAAAGUAGAAGAGGGUUUUAGGUAGAAAAACAUAUUCUUGUGCUUUUCCUGAUAAAGCACAGCUGUAGUGGGGUUCUAGCAACAGAGGAUUGAGCAUCA
B5: chr8:30995801:30996592:-|three_prime_utr|ENSG00000172733|control|control|control (ssRNA)
RNA: GGGAGUUCUACAGUCCGACGAUCUUGUUUUUUUUAAUUCAUCAAGCCUUUCGUUUUCAAACCACCAUUUGUCAGCCUUGAGGUAGAGAGACAUAUAGAUUUGAAAAUACUUUCUUAAGAGAUCAUGUAACUAUAUAACUCUGACAACAGAGGAUUGAGCAUCA
B6: chr10:121957106:121957207:-|3pUTR|ENSG00000107672|msi1|FALSE|bound_elsewhere (ssRNA)
RNA: GGGAGUUCUACAGUCCGACGAUCUGUAUCGUACAUAUUGUAUGAUUCAACAUUUUUAAAGGCAGAUUGUUUUUAGUAAAAUGUAGCUUUUGAUAGUUAAUAAAUUUGUCAUGGUUGUCUUUGAUUAAAGGAAACUCACCGCCACAACAGAGGAUUGAGCAUCA
B7: chr21:14371318:14371404:-|3pUTR|ENSG00000155304|msi1_unk|FALSE|overlapping (ssRNA)
RNA: GGGAGUUCUACAGUCCGACGAUCUAUGAAUAACAAUCUGAAGUCUUUUCAUAAAAAAAAUUAAUAAACUUUAGUUGUACAUUUAGCCAGUGUUAUUUGAAGUAUGUAACUUUUAAAAUAUUAAGUGUCUUGUAUGAUUAGAAUCAACAGAGGAUUGAGCAUCA
B8: chr10:121957106:121957207:-|3pUTR|ENSG00000107672|msi1|total|mutant (ssRNA)
RNA: B6 RNA with U73C, A74C, U83C, A84C, U93C, A94C
B9: chr20:13714314:13714426:-|3pUTR|ENSG00000089048|unk|total|mutant (ssRNA)
RNA: GGGAGUUCUACAGUCCGACGAUCUUUUUCCCGCCAUAAAGGAUGGAAGUCAAGAACUUUUUGUUGUUCCGUCAUGUUAAGUACCGUUUAUGAAAUUAACUUGUAAAUAAAAGUGUAAAAUAUUUUCAUUAUUUUGUACCGCACCAACAGAGGAUUGAGCAUCA
B10: ENSG00000198589:be:win_9051|3pUTR|ENSG00000198589|bound_else_gene|NA|bound_elsewhere_windowed (ssRNA)
RNA: GGGAGUUCUACAGUCCGACGAUCGUAAAUGUAAUUUAAAACAUCUCAAUUAAGUCUGUCUAUCAAUAUUGUUCUUCAAGCAUGUUUUAGACCUAGAAAAGUAUGGUUUGGGGGAGGCUAUUUUAUUGUGUGGUUAGCACAAGGCAACAGAGGAUUGAGCAUCA
B11: chr11:69651696:69651723:+|3pUTR|ENSG00000110092|msi1_unk|total|mutant (ssRNA)
RNA: GGGAGUUCUACAGUCCGACGAUCGAGGAUCCGGUUCCAUCCUUUACGUGUUUAAAAAAAAGCAUAAAAACAUUUUAAAAACACCGAAAAAUUCAGCAAACCAUUUUUAAAGCCGAAGAGGGUUUCCGGCCGAAAAACAUAUUCCAACAGAGGAUUGAGCAUCA
B12: chr20:13714314:13714426:-|3pUTR|ENSG00000089048|unk|FALSE|unique (ssRNA)
RNA: B9 RNA with C30U, C31A, C68U, C69A, C83U, C84A, C138U, C139A
B13: chr11:69651696:69651723:+|3pUTR|ENSG00000110092|msi1_unk|FALSE|overlapping (ssRNA)
RNA: B11 RNA with C30U, C31A, C83U, C84A, C112U, C113A, C125U, C126A, C129U, C130A
B14: ENSG00000150403:stop:overlap|stop_codon|ENSG00000150403|stop_codon|NA|stop_codon (ssRNA)
RNA: GGGAGUUCUACAGUCCGACGAUCUGUCCAGGUUCCUCAUGGGCAGUGCUCGGGGUGACAAAGAAGGCAACAGAACAGCCCUCUAGCAGAGCGUCAGUGCAGUCGUGUUAUCCCGGCUUUUACAGAAUAUUCUUGUCCUAUUUUCAACAGAGGAUUGAGCAUCA

target: MSI1 full-length (mouse, UniProt Q61474 1-362); experiment: nsRBNS (natural sequence RNA bind-n-seq); RBNS binding buffer (assumed for nsRBNS): 25 mM Tris pH 7.5, 150 mM KCl, 3 mM MgCl2, 0.01% Triton X-100, 500 ug/ml BSA, 20 U/ml SUPERase-In, 4 C; UNK is unkempt and MSI1 is Musashi-1; names of the RNAs are library labels; protein concentration not given here; high values mean tight binding
Sequence (Q61474 whole entry): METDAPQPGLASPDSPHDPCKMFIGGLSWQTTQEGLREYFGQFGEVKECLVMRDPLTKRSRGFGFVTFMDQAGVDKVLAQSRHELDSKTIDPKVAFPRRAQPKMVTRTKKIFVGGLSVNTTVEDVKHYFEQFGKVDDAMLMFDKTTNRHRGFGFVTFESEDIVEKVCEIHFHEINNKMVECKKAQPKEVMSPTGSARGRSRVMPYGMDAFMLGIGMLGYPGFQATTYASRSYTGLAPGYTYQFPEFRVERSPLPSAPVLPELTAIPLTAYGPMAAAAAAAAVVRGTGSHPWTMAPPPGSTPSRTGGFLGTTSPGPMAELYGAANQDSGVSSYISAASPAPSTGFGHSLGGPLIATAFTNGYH

| Binder | binding signal |
| --- | --- |
| B1 | 0.398 enrichment R |
| B2 | 16.7 enrichment R |
| B3 | 0.669 enrichment R |
| B4 | 13.6 enrichment R |
| B5 | 0.712 enrichment R |
| B6 | 17.9 enrichment R |
| B7 | 6.15 enrichment R |
| B8 | 0.237 enrichment R |
| B9 | 0.796 enrichment R |
| B10 | 3.05 enrichment R |
| B11 | 0.383 enrichment R |
| B12 | 58.4 enrichment R |
| B13 | 17.8 enrichment R |
| B14 | 0.829 enrichment R |
